Results published in PubChem BioAssay AID1159580 (chemical genetic matrix, 2015).
Screen size: about 5,500 compounds; about 2,000 (36%) were called active. Not shown: some 18% with an inconclusive outcome. The list shows a part of the results. Values without a mark were called inactive. No stated cut-off is given here; in the data, active means normalized growth mostly below about 0.91 (no sharp cut-off); inconclusive means no clear call, values can overlap the other calls; inactive means mostly above about 0.92.

Experiment: chemical genetic growth profiling, strain panel (AID 1159580);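 further: tested at 20 µM; growth read once vehicle control cultures reached saturation at 30 °C; 1 = growth at the plate median or of vehicle wells; lower values mean less growth of the strain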
Settings: S. cerevisiae deletion strains, growth OD

SMILES: O=C(O)c1cc(O)c2c(c1)C(=O)c1cc(O)cc(O)c1C2=O
- normalized growth (locus YBR021W, strain FUR4, active compounds read low): 0.97
- normalized growth (locus YBR229C, strain ROT2, active compounds read low): 0.92
- normalized growth (locus YCL029C, strain bik1, active compounds read low): 0.932
- normalized growth (locus YDL035C, strain GPR1, active compounds read low): 0.908
- normalized growth (locus YDL074C, strain BRE1, active compounds read low): 0.933
- normalized growth (locus YDL101C, strain DUN1, active compounds read low): 0.931
- normalized growth (locus YDL185W, strain tfp1, active compounds read low): 0.842 (active)
- normalized growth (locus YDL192W, strain arf1, active compounds read low): 0.926
- normalized growth (locus YDR101C, strain arx1, active compounds read low): 0.948
- normalized growth (locus YDR150W, strain NUM1, active compounds read low): 0.939
- normalized growth (locus YDR162C, strain NBP2, active compounds read low): 0.873
- normalized growth (locus YDR318W, strain mcm21, active compounds read low): 0.93
- normalized growth (locus YDR388W, active compounds read low): 0.938
- normalized growth (locus YDR502C, strain sam2, active compounds read low): 0.903 (active)
- normalized growth (locus YEL061C, strain CIN8, active compounds read low): 0.934
- normalized growth (locus YER110C, active compounds read low): 0.881 (active)
- normalized growth (locus YER155C, strain BEM2, active compounds read low): 0.968
- normalized growth (locus YER167W, strain BCK2, active compounds read low): 0.939
- normalized growth (locus YGL078C, strain dbp3, active compounds read low): 0.954
- normalized growth (locus YGL086W, strain mad1, active compounds read low): 0.971
- normalized growth (locus YGL248W, strain PDE1, active compounds read low): 0.956
- normalized growth (locus YGR135W, strain pre9, active compounds read low): 0.923
- normalized growth (locus YGR252W, strain gcn5, active compounds read low): 0.816
- normalized growth (locus YHR030C, strain SLT2, active compounds read low): 0.913 (active)
- normalized growth (locus YHR079C, strain IRE1 (second series), active compounds read low): 0.949
- normalized growth (locus YHR094C, strain hxt1, active compounds read low): 0.938
- normalized growth (locus YHR129C, strain ARP1, active compounds read low): 0.957
- normalized growth (locus YHR200W, strain rpn10, active compounds read low): 0.939
- normalized growth (locus YIL066C, strain RNR3, active compounds read low): 0.923
- normalized growth (locus YIL073C, strain SPO22, active compounds read low): 0.914
- normalized growth (locus YIL125W, strain kgd1, active compounds read low): 0.915 (active)
- normalized growth (locus YIR030C, strain dcg1, active compounds read low): 0.939
- normalized growth (locus YJL095W, strain BCK1, active compounds read low): 0.945
- normalized growth (locus YJL134W, strain LCB3, active compounds read low): 0.95
- normalized growth (locus YJL168C, strain set2, active compounds read low): 0.912 (active)
- normalized growth (locus YJL187C, strain SWE1 (second series), active compounds read low): 0.952
- normalized growth (locus YJR043C, strain POL32, active compounds read low): 0.864
- normalized growth (locus YKL009W, strain mrt4, active compounds read low): 0.967
- normalized growth (locus YKL068W, active compounds read low): 0.913 (active)
- normalized growth (locus YKL085W, strain MDH1 (second series), active compounds read low): 0.888 (active)
- normalized growth (locus YKL085W, strain MDH1, active compounds read low): 0.888 (active)
- normalized growth (locus YKL190W, strain CNB1, active compounds read low): 0.95
- normalized growth (locus YKR001C, strain vps1, active compounds read low): 0.838 (active)
- normalized growth (locus YLR039C, strain RIC1, active compounds read low): 0.879
- normalized growth (locus YLR058C, strain SHM2, active compounds read low): 0.91
- normalized growth (locus YLR102C, strain apc9, active compounds read low): 0.945
- normalized growth (locus YLR262C, strain YPT6, active compounds read low): 0.814
- normalized growth (locus YLR268W, strain sec22, active compounds read low): 0.938
- normalized growth (locus YLR330W, strain CHS5, active compounds read low): 0.926
- normalized growth (locus YLR342W, strain FKS1 (second series), active compounds read low): 0.921
- normalized growth (locus YLR371W, strain rom2, active compounds read low): 0.945
- normalized growth (locus YLR418C, strain cdc73, active compounds read low): 0.766 (active)
- normalized growth (locus YML016C, strain PPZ1, active compounds read low): 0.944
- normalized growth (locus YML032C, strain rad52, active compounds read low): 0.899 (active)
- normalized growth (locus YML124C, strain tub3, active compounds read low): 0.93 (active)
- normalized growth (locus YMR078C, strain ctf18, active compounds read low): 0.939
- normalized growth (locus YMR223W, strain ubp8, active compounds read low): 0.92
- normalized growth (locus YMR307W, strain GAS1, active compounds read low): 0.872
- normalized growth (locus YNL067W, strain RPL9B, active compounds read low): 0.977
- normalized growth (locus YNL153C, strain GIM3, active compounds read low): 0.955
- normalized growth (locus YNL233W, strain BNI4, active compounds read low): 0.95
- normalized growth (locus YNL250W, strain rad50, active compounds read low): 0.863 (active)
- normalized growth (locus YNL271C, strain bni1, active compounds read low): 0.93
- normalized growth (locus YNL298W, strain CLA4, active compounds read low): 0.894 (active)
- normalized growth (locus YNL307C, strain MCK1, active compounds read low): 0.931
- normalized growth (locus YNL322C, strain KRE1, active compounds read low): 0.94
- normalized growth (locus YNR052C, strain pop2, active compounds read low): 0.977
- normalized growth (locus YOL006C, strain TOP1, active compounds read low): 1.02
- normalized growth (locus YOL012C, strain htz1): 0.738
- normalized growth (locus YOL147C, strain pex11, active compounds read low): 0.939
- normalized growth (locus YOR061W, strain CKA2, active compounds read low): 0.916
- normalized growth (locus YOR069W, strain VPS5, active compounds read low): 0.957
- normalized growth (locus YOR136W, strain idh2, active compounds read low): 0.929
- normalized growth (locus YOR144C, strain elg1, active compounds read low): 0.91 (active)
- normalized growth (locus YOR184W, strain ser1, active compounds read low): 0.893
- normalized growth (locus YOR316C, strain cot1, active compounds read low): 0.94
- normalized growth (locus YPL241C, strain CIN2, active compounds read low): 0.943
- normalized growth (locus YPR119W, strain clb2, active compounds read low): 0.951
- normalized growth (locus YPR141C, strain kar3, active compounds read low): 0.916
- normalized growth (locus YPR163C, strain tif3, active compounds read low): 0.938
- normalized growth (locus YPR167C, strain met16, active compounds read low): 0.91 (active)
- normalized growth (strain wtn01, active compounds read low): 0.948
